This is an account of results in PubChem BioAssay (EPA / NIEHS).

What all share (settings): mRNA level, 48 h; actives raise or lower the signal
Read-out in test [1]: Cytochrome P450 4A22 (Homo sapiens) (UniProt Q5TCH4)
In words: LTEA_HepaRG_CYP4A22: Life Technologies and Expression Analysis (LTEA) Assay for Cytochrome P450 4A22 (CYP4A22) using HepaRG (AID 2283495). The method in brief: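 HepaRG, 48 h post-plating -> serum-free induction medium; dosed 48 h, duplicate, 8 conc. (100 uM top, half-log), 0.5% DMSO. Readout: CYP4A22 mRNA by qRT-PCR, ACTB/GAPDH/POLR2A normalization; gain/loss fit relative to DMSO.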

Read-out in test [2]: Cytochrome P450 7A1 (Homo sapiens) (UniProt P22680)
In words: LTEA_HepaRG_CYP7A1: Life Technologies and Expression Analysis (LTEA) Assay for Cytochrome P450 7A1 (CYP7A1) using HepaRG (AID 2283496). In short, it runs like this:
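Using 0.5% DMSO as vehicle and baseline, chemicals were tested in duplicate over an 8-point range from 100 uM on HepaRG cells for 48 h; qRT-PCR signals were normalised to ACTB, GAPDH and POLR2A.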

Read-out in test [3]: Glutathione S-Transferase (GSTA2), GSTA2 (gene 2939)
Kind of test: LTEA_HepaRG_GSTA2: Life Technologies and Expression Analysis (LTEA) Assay for Glutathione S-Transferase (GSTA2) using HepaRG (AID 2283497). The method in brief:
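qRT-PCR readout of GSTA2 transcript, normalized to three housekeeping genes, fitted bidirectionally against 0.5% DMSO baseline. Differentiated HepaRG cells received compound for 48 h at 8 concentrations (top 100 uM, half-log steps).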

Read-out in test [4]: growth arrest and DNA damage 45 (GADD45G), GADD45G (gene 10912)
In words: LTEA_HepaRG_GADD45G: Life Technologies and Expression Analysis (LTEA) Assay for growth arrest and DNA damage 45 (GADD45G) using HepaRG (AID 2283499). In short, it runs like this:
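HepaRG, 48 h exposure, top 100 uM, half-log 8-point series, 0.5% DMSO vehicle, duplicates. Readout: GADD45G transcript by qRT-PCR (Fluidigm array), housekeeping-normalised (ACTB/GAPDH/POLR2A). Bidirectional curve fit vs DMSO baseline.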

Read-out in test [5]: Glutamate-cysteine ligase regulatory (GCLM), GCLM (gene 2730)
In words: LTEA_HepaRG_GCLM: Life Technologies and Expression Analysis (LTEA) Assay for Glutamate-cysteine ligase regulatory (GCLM) using HepaRG (AID 2283500). The method in brief:
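HepaRG, 48 h dosing, 100 uM top, half-log x8, 0.5% DMSO vehicle. Readout: GCLM mRNA by TaqMan qRT-PCR, housekeeping-normalized (ACTB/GAPDH/POLR2A). Curves fit bidirectionally vs DMSO baseline.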

Read-out in test [6]: Heat shock 70 kDa protein 1 (HSPA1A), gene 3303
Kind of test: LTEA_HepaRG_HSPA1A: Life Technologies and Expression Analysis (LTEA) Assay for Heat shock 70 kDa protein 1 (HSPA1A) using HepaRG (AID 2283502). The method in brief: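 HepaRG, 48 h exposure, 8-pt half-log CRC from 100 uM in 0.5% DMSO, duplicates. Readout: TaqMan qRT-PCR of HSPA1A mRNA, housekeeping-normalized (ACTB/GAPDH/POLR2A). Bidirectional fit vs 0.5% DMSO baseline.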

Read-out in test [7]: Hypoxia-inducible factor 1-alpha (Homo sapiens) (UniProt Q16665)
In words: LTEA_HepaRG_HIF1A: Life Technologies and Expression Analysis (LTEA) Assay for Hypoxia-inducible factor 1 (HIF1A) Trancription factor using HepaRG (AID 2283503). The method in brief:
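Gain- or loss-of-signal HIF1A mRNA changes are fitted against a DMSO baseline. HepaRG cultures receive eight concentrations, highest 100 uM, for 48 h in serum-free induction medium with 0.5% DMSO.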

Read-out in test [8]: 3-Hydroxy-3-Methylglutaryl-CoA Synthase 2 (HMGCS2), HMGCS2 (gene 3158)
Kind of test: LTEA_HepaRG_HMGCS2: Life Technologies and Expression Analysis (LTEA) Assay for 3-Hydroxy-3-Methylglutaryl-CoA Synthase 2 (HMGCS2) using HepaRG (AID 2283504). In short, it runs like this: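 qRT-PCR read-out of HMGCS2 transcript, normalised to three housekeeping genes, in HepaRG cells after 48 h chemical exposure. Eight-point curves from 100 uM, half-log dilutions, 0.5% DMSO vehicle; gain or loss fitted relative to DMSO baseline.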

Read-out in a further test: HGF (gene 3082)
Kind of test: LTEA_HepaRG_HGF: Life Technologies and Expression Analysis (LTEA) Assay for Hepatocyte Growth Facto (HGF) using HepaRG (AID 2283505). In short, it runs like this: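 HepaRG, 48 h dosing, 8-pt half-log series from 100 uM in 0.5% DMSO, duplicates. Readout: TaqMan qRT-PCR of HGF mRNA, housekeeping-normalized; bidirectional curve fit vs DMSO baseline.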

Read-out in test [9]: Insulin Like Growth Factor 1 (IGF1), IGF1 (gene 3479)
Kind of test: LTEA_HepaRG_IGF1: Life Technologies and Expression Analysis (LTEA) Assay for Insulin Like Growth Factor 1 (IGF1) using HepaRG (AID 2283506). In short, it runs like this:
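qRT-PCR readout of IGF1 mRNA, normalized to three housekeeping genes, after 48 h chemical exposure of HepaRG cells. Concentrations: 8-point half-log series, top 100 uM, 0.5% DMSO vehicle. Gain or loss fitted against DMSO baseline.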

Read-out in test [10]: Intercellular Adhesion Molecule 1 (ICAM1), ICAM1 (gene 3383)
In words: LTEA_HepaRG_ICAM1: Life Technologies and Expression Analysis (LTEA) Assay for Intercellular Adhesion Molecule 1 (ICAM1) using HepaRG (AID 2283507). In short, it runs like this:
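HepaRG, 48 h exposure, 8-pt half-log series from 100 uM, 0.5% DMSO vehicle, duplicates. Readout: TaqMan qRT-PCR mRNA, housekeeping-normalized (ACTB/GAPDH/POLR2A). Bidirectional curve fit vs DMSO baseline.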

Read-out in test [11]: Insulin-like growth factor-binding protein 1 (IGFBP1), IGFBP1 (gene 3484)
In words: LTEA_HepaRG_IGFBP1: Life Technologies and Expression Analysis (LTEA) Assay for Insulin-like growth factor-binding protein 1 (IGFBP1) using HepaRG (AID 2283508). The method in brief:
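qRT-PCR mRNA read-out (TaqMan, Fluidigm array), normalised to three housekeeping genes; HepaRG cells, 48 h exposure, 8-pt half-log series from 100 uM, 0.5% DMSO vehicle; bidirectional curve fit vs DMSO baseline.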

Read-out in test [12]: Interleukin 6 Receptor (IL6R), IL6R (gene 3570)
In words: LTEA_HepaRG_IL6R: Life Technologies and Expression Analysis (LTEA) Assay for Interleukin 6 Receptor (IL6R) using HepaRG (AID 2283510).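 As to AC50: differentiated human HepaRG liver cells in serum-free induction medium.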 In short, it runs like this:
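HepaRG, 48 h exposure, 8-pt half-log series, top 100 uM, 0.5% DMSO vehicle, duplicates. Read-out: TaqMan qRT-PCR of IL6R transcript, housekeeping-gene normalized. Gain or loss fitted relative to DMSO baseline.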

Read-out in test [13]: Potassium channel subfamily K member 1 (KCNK1), KCNK1 (gene 3775)
Kind of test: LTEA_HepaRG_KCNK1: Life Technologies and Expression Analysis (LTEA) Assay for Potassium channel subfamily K member 1 (KCNK1) using HepaRG (AID 2283511). In short, it runs like this: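 HepaRG, 48 h exposure, 8-pt half-log series top 100 uM, 0.5% DMSO vehicle, duplicates. Readout: KCNK1 transcript by qRT-PCR (Fluidigm array), housekeeping-normalized; bidirectional curve fit relative to DMSO baseline.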

Read-out in test [14]: Keratin 19 (KRT19), KRT19 (gene 3880)
In words: LTEA_HepaRG_KRT19: Life Technologies and Expression Analysis (LTEA) Assay for Keratin 19 (KRT19) using HepaRG (AID 2283512). In short, it runs like this:
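HepaRG, 48 h chemical exposure, 8-pt half-log CRC from 100 uM, 0.5% DMSO vehicle, duplicates. Readout: TaqMan qRT-PCR of KRT19 mRNA, housekeeping-normalized (ACTB/GAPDH/POLR2A). Bidirectional fit vs DMSO baseline.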

Read-out in test [15]: Lipase C (LIPC), LIPC (gene 3990)
In words: LTEA_HepaRG_LIPC: Life Technologies and Expression Analysis (LTEA) Assay for Lipase C (LIPC) using HepaRG (AID 2283514). The method in brief:
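HepaRG, 48 h exposure, 8-pt half-log series from 100 uM in 0.5% DMSO, duplicates. Readout: LIPC mRNA by Fluidigm qRT-PCR, housekeeping-normalized (ACTB/GAPDH/POLR2A). Gain or loss fitted bidirectionally against DMSO baseline.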

Read-out in test [16]: Lipoprotein lipase (LPL), LPL (gene 4023)
Kind of test: LTEA_HepaRG_LPL: Life Technologies and Expression Analysis (LTEA) Assay for Lipoprotein lipase (LPL) using HepaRG (AID 2283515). In short, it runs like this: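 HepaRG, 48 h exposure, 8-pt half-log dilutions from 100 uM, 0.5% DMSO vehicle, duplicates; qRT-PCR (Fluidigm array) of LPL mRNA vs housekeeping genes; bidirectional curve fit relative to DMSO baseline.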

Read-out in test [17]: MicroRNA 122 (MIR122), gene 406906
Kind of test: LTEA_HepaRG_MIR122: Life Technologies and Expression Analysis (LTEA) Assay for MicroRNA 122 (MIR122) using HepaRG (AID 2283516). Also: the transcript read is the microRNA miR-122. The method in brief:
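qRT-PCR read-out (TaqMan, Fluidigm array), normalized to three housekeeping genes; HepaRG cells dosed 48 h at 8 concentrations up to 100 uM in 0.5% DMSO, duplicate; gain or loss fitted against DMSO baseline.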

Read-out in test [18]: matrix metalloproteinase-10 (MMP10), MMP10 (gene 4319)
Kind of test: LTEA_HepaRG_MMP10: Life Technologies and Expression Analysis (LTEA) Assay for matrix metalloproteinase-10 (MMP10) using HepaRG (AID 2283517). In short, it runs like this: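 Transcript levels come from Fluidigm qRT-PCR normalized to three housekeeping genes, with curves fitted bidirectionally against 0.5% DMSO. Human HepaRG cells were dosed for 48 hours at concentrations up to 100 uM.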

Read-out in the next test: MYC, MYC (gene 4609)
Kind of test: LTEA_HepaRG_MYC: Life Technologies and Expression Analysis (LTEA) Assay for MYC using HepaRG (AID 2283518). In short, it runs like this:
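qRT-PCR read-out of MYC transcript (Fluidigm TaqMan, housekeeping-normalized) after 48 h chemical exposure of HepaRG cells; eight concentrations, top 100 uM, half-log steps. Bidirectional curve fitting against 0.5% DMSO vehicle baseline.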

The source made the active and inactive calls. The calls were made as follows: active = hit-call score of the fitted dose curve at least 0.9, where 1 is the maximum; inactive = score below 0.9.

Hypoxia-inducible factor 1-alpha (Homo sapiens), sequence (Q16665 whole entry, looked up): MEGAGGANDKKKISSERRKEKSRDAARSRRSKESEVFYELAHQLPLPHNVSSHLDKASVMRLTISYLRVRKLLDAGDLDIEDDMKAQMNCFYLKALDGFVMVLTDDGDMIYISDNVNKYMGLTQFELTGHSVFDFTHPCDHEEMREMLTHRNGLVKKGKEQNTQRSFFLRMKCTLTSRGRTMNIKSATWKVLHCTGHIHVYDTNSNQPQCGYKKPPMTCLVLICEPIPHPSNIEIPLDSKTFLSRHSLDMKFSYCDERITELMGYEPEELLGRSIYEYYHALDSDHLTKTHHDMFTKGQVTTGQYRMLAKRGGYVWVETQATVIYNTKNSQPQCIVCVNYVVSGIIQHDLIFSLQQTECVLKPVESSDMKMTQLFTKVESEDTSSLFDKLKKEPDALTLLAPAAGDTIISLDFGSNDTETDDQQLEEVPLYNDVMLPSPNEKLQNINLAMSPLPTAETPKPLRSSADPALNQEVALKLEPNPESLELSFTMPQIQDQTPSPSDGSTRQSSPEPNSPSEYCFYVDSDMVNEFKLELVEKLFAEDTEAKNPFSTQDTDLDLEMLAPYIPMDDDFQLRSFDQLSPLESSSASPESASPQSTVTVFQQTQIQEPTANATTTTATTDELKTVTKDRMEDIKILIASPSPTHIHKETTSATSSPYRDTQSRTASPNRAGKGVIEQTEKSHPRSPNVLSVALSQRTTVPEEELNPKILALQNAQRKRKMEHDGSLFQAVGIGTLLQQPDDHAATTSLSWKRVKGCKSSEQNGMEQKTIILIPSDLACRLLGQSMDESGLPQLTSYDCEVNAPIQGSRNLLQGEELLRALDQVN

By AC50 is commonly meant the concentration giving half of the maximal activity seen. On to `CCC(=O)C(CC(C)N(C)C)(c1ccccc1)c1ccccc1` (stereo not drawn), for which the call in [1], in test [2], in [3], in test [4], in [5] and in test [6] was inactive. For the same compound, the outcome (in test [7]; with HGF (gene 3082); in [9]; in [10]; in [11]; in [12]) was inactive. Also, the outcome in test [13] is “inactive”; in test [15], “inactive”; in [16], “inactive”; in [17], “inactive”; in test [18], “inactive”; with MYC, MYC (gene 4609) it was “inactive”. In addition, the concentration at half-maximal activity (AC50) in test [8] is 36.2 µM (active); in test [14], 18.9 µM (active).

Turning to `O=[N+]([O-])c1ccc(O)c([N+](=O)[O-])c1`, the concentration at half-maximal activity (AC50) in test [1] is 27.8 µM (active); in test [2], 25.6 µM (active); in [3], 17 µM (active); in test [4], 90.6 µM (active); in [5], 12.2 µM (active); in test [7] it was 44.8 µM (active). The AC50 in [8] was 22.9 µM (active); in test [9], 27.9 µM (active); in test [11] it was 13.3 µM (active); in test [12], 17.7 µM (active); in test [15], 12 µM (active); in test [17], 23.1 µM (active). For the same compound, the AC50 with MYC, MYC (gene 4609) was 89.6 µM (active). In addition, the compound was classed as inactive (in [6]; with HGF (gene 3082); in test [10]; in test [13]; in [14]; in [16]). Besides, in [18], the compound was classed as inactive.

Consider `CC(C)(C)c1cc(O)ccc1O`, for which the result in test [1], in test [2], in test [3], in test [4], in [5] and in [6] was inactive. For the same compound, the outcome (in [8]; in the test with HGF (gene 3082); in [9]; in test [10]; in test [11]; in test [12]) was inactive. The outcome was “inactive” in test [14]; “inactive” in [15]; “inactive” in test [16]; “inactive” in [17]; “inactive” in test [18]; “inactive” in the test with MYC, MYC (gene 4609).

Take `CCC(C)(C)c1ccc(O)c(C(C)(C)CC)c1`: the result in test [1], in test [2], in test [3], in test [4], in [5] and in test [6] was inactive. Further, the outcome (in [7]; in test [8]; in the test with HGF (gene 3082); in test [9]; in [10]; in [11]) was inactive. Besides, the result in [12], in [13], in test [14], in test [15], in [16] and in [17] was inactive. Besides, the outcome was “inactive” in test [18] and “inactive” with MYC, MYC (gene 4609).
